Compounds with a hit are over-represented: about 3.8% of the library has one in this group of screens.
NTR1 ag = agonists of human NTR1, primary screen, imaging, U2OS cells, beta-arrestin-GFP, high content. Neurotensin receptor type 1 (Homo sapiens), P30989. NTR1-U2OS beta-arrestin-GFP spot imaging, agonist mode. activation, % at 20 µM. hit rate 0.17% among 330,000. AID 493036, 2011;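 active means activation at or above 40% of the spot to cytoplasm intensity ratio, with at least 20 cells analyzed; inconclusive means wells under 20 cells, flagged as cytotoxic or low count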
Target sequence (P30989 whole entry, looked up): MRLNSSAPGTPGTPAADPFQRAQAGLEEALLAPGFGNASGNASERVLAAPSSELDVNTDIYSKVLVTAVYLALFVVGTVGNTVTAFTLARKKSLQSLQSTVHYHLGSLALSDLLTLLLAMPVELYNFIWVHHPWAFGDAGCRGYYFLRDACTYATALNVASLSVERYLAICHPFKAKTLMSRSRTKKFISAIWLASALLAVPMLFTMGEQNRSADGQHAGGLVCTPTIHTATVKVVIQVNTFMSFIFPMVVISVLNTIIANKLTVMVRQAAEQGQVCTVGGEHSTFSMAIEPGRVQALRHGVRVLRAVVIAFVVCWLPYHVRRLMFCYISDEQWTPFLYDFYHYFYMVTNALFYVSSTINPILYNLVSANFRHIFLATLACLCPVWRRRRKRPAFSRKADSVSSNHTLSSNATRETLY
Beta cell apopt = inhibitors of cytokine-induced beta cell apoptosis, primary screen, luminescence. INS-1E cytokine-induced death, ATP luminescence, 48 h; percent of positive-control rescue, neutral wells zero. protection from apoptosis, % (concentration not given with the values). AID 435005, 2010. hit rate 0.8% among 300,000;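 active means Every replicate reaches about 75%, or at least half do and their mean reaches it too, limit read from the data; inconclusive means At least half of replicates reach the limit but their mean does not; inactive means Under half of replicates reach the limit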;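 further: higher means more ATP so stronger rescue from cytokine killing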
Bfl-1 A1 inh = caspase 3/7 activation in MEF A1-2A-BIM cells, primary screen, A1 inhibitor project, cell-based, luminescence, HTS; Caspase-Glo 3/7 luminescence, 3 h; percent of clofoctol response, vehicle zero; caspase activation, % (concentration not given with the values); hit rate 0.066% among 330,000;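 active means over half of replicate activation scores above 10%, or exactly half above 10 with the replicate mean above 10; inconclusive means replicate mean below 10 yet half the replicates above 10; inactive means over half of replicates below 10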
697 NFkB inh = inhibitors of PMA/ionomycin-induced NF-kB reporter, 697 cells, primary screen, B-cell NF-kB inhibitor project, cell-based, luminescence, uHTS | 697 B-cell NF-kB luciferase reporter, 16 h | inhibition, % at 4 µM | hit rate 0.33% among 330,000; in the data active means inhibition above about 35%
Mdm2-MdmX inh = inhibitors of human Mdm2-MdmX association, primary screen, cell-based, luminescence, split luciferase, SaOS-2, uHTS | AID 485346, 2010 | SaOS-2 split-luciferase Mdm2/MdmX complementation | Protein Mdm4 (Homo sapiens) + E3 ubiquitin-protein ligase Mdm2 (Homo sapiens), … | inhibition, % at 8 µM | hit rate 3% among 330,000;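 active means inhibition of at least 50% at 8 µM in the primary screen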
Jurkat NFkB inh = inhibitors of induced NF-kB luciferase reporter, primary screen, TCR NF-kB activation inhibitor project, cell-based, luminescence, uHTS. Jurkat, PMA/ionomycin-induced NF-kB luciferase reporter. inhibition, % at 4 µM. hit rate 0.53% among 330,000. AID 435003, 2010; in the data active means inhibition above about 50%
Large screens that a line does not name were inactive.

COc1cccc(C(=O)OCC(=O)NCCC2=CCCCC2)c1	none
CCOC(=O)[C@@H]1[C@H]2COc3cc(OC)ccc3[C@@H]2N2C(=O)N(c3cccc(F)c3)C(=O)[C@@]12C	none
O=[N+]([O-])c1cccnc1N/N=C/c1ccccc1O	Beta cell apopt 109.7
COC(=O)c1ccc(-c2cc3onc(-c4ccccc4)c3c(=O)n2C)cc1	none
Cc1ccc2nc(-c3ccc(NC(=O)C(C)N4C(=O)c5ccccc5C4=O)cc3)sc2c1 (stereo not given)	none
O=C(/C=C/c1ccc(-c2ccccc2)cc1)NCc1cccnc1	Beta cell apopt 98
O=C(Nc1ccc(S(=O)(=O)Nc2cnc3ccccc3n2)cc1)c1ccc(Cl)c([N+](=O)[O-])c1	none
COCC1CCN(C(=O)C2CCC(=O)N(Cc3ccc(Cl)cc3)C2)CC1 (stereo not given)	none
CC(C)OCCCNC(=O)c1cn(C)c2ccc(S(=O)(=O)N3CCCC3)cc2c1=O	none
Cc1cc(C(=O)OCC(=O)N(CC(C)C)c2c(N)n(Cc3ccccc3)c(=O)[nH]c2=O)c(C)o1	none
COc1ccccc1C(CC(=O)Nc1ccc(Cl)cc1)c1ccc(OC(C)C)cc1 (stereo not given)	none
CCN(C(=O)COC(=O)c1c(C)nn(-c2ccccc2)c1C)C1CCS(=O)(=O)C1 (stereo not given)	none
O=C1C=C(c2ccc3[nH]ccc3c2)C[C@@H](c2ccc(Cl)cc2)C1	none
Cc1ccc(NC(=O)c2cc(S(=O)(=O)NCCC3=CCCCC3)ccc2F)cc1F	Beta cell apopt 106.9
Cc1c(C(=O)N(Cc2ccccc2)C(C)C)oc2ccc(S(=O)(=O)N3CCOCC3)cc12	Beta cell apopt 90.3
O=C(CCNS(=O)(=O)c1ccc2nsnc2c1)N1CCN(c2ccncc2)CC1	none
CCC(CC)Nc1ccc(C(CC(N)=O)NC(=O)Cc2ccc(Br)cc2)cc1[N+](=O)[O-] (stereo not given)	none
O=C(NC1CC1)c1sc2cc(Cl)ccc2c1Cl	none (no result: Beta cell apopt)
CCn1cc(S(=O)(=O)N2CCN(c3ccc(Cl)cc3)CC2)cn1	none
CCn1c(C)nc2cc(-c3nnc(-c4c(-c5ccccc5)noc4C)o3)ccc21	Beta cell apopt 113
CCc1ccccc1NC(=O)CN1CCN(C(=O)CNC(=O)c2ccc(N3CCCC3=O)cc2)CC1	none
CCOC(=O)COc1ccc2ccccc2c1/C=C/[N+](=O)[O-]	Beta cell apopt 106 (no result: NTR1 ag, 697 NFkB inh, Mdm2-MdmX inh, Jurkat NFkB inh)
CC(C)Nc1cc(C(C)(C)C)nc2c(-c3ccccc3)cnn12	none (no result: Beta cell apopt)
COC(=O)c1sc(NC(=O)C2c3ccccc3Oc3ccccc32)c(C(=O)OC)c1C	Beta cell apopt 116
COc1ccc(N(C(=O)CCl)C(C(=O)NCCc2ccccc2)c2cccs2)cc1Cl (stereo not given)	Beta cell apopt 98.5 (no result: NTR1 ag, 697 NFkB inh, Mdm2-MdmX inh, Jurkat NFkB inh)
COc1ccc(C)cc1Nc1n[n+](-c2ccccc2)c(-c2ccc(N(C)C)cc2)s1	Beta cell apopt 98.7
CCc1ccc(CN(C)C(=O)c2cc(COc3cccc4cnccc34)on2)cc1	Beta cell apopt 77.7
CC1C(=O)C(C)C(c2cc(Cl)ccc2O)NC1c1cc(Cl)ccc1O (stereo not given)	NTR1 ag 60
CC(=O)Nc1nc2nc(-c3ccccc3)cc(-c3ccccc3)n2n1	none (no result: Beta cell apopt)
Cc1ccc(NC(=O)c2ccc(NCC3CCCO3)c([N+](=O)[O-])c2)cc1Cl (stereo not given)	Bfl-1 A1 inh 8.2 (no result: Beta cell apopt)
C/C(=N\Nc1nc2ccccc2[nH]1)c1ccccn1	Beta cell apopt 92.0
O=C(NCc1ccc(Cl)c(Cl)c1)C1CCCC1	none
COc1ccccc1NS(=O)(=O)c1ccc2ccccc2c1	none
COc1cccc(COc2cc3ccccc3nc2C)c1	Beta cell apopt 98.4
CC(=O)Nc1ccc(NC(=O)CN(c2cccc([N+](=O)[O-])c2)S(C)(=O)=O)cc1	Beta cell apopt 108
COc1cccc(/C=C/c2nc(C#N)c(NCC(C)C)o2)c1	none
Cc1ccc(NC2=C/C(=N/S(=O)(=O)c3cccs3)c3ccccc3C2=O)cc1C	Beta cell apopt 80.4 (no result: NTR1 ag, 697 NFkB inh, Mdm2-MdmX inh, Jurkat NFkB inh)
Cc1cc(-c2nnc(SCC(=O)Nc3ccc(F)c(F)c3)n2N)n[nH]1	none
COc1ccc(N2CCN(C(=O)CSc3nc4nc(C)cc(C)n4n3)CC2)cc1	none
c1ccc(Cn2ncc3c(Nc4ccccc4)ncnc32)cc1	none
CC1CCN(c2ccc(NC(=O)c3ccc([N+](=O)[O-])o3)cc2)CC1	NTR1 ag 41.7, Beta cell apopt 85.5
CC(=O)NC(C)c1cc(Cl)c2cccnc2c1O (stereo not given)	Beta cell apopt 92
O=c1c2c(nc3c(-c4ccc(Cl)cc4)c[nH]n13)CCCC2	Beta cell apopt 93
Cc1nn(-c2ccccc2)c(Cl)c1CN(C(=O)CCl)c1ccc(Cl)cc1	Bfl-1 A1 inh 6.2 (no result: NTR1 ag, 697 NFkB inh, Mdm2-MdmX inh, Jurkat NFkB inh)
CCCCCCCC[n+]1c(C)n(-c2ccccc2)c2ccc(NC(C)=O)cc21	Beta cell apopt 102
Cc1nnc(N/N=C/c2cc([N+](=O)[O-])c(N3CCC(C)CC3)cc2N2CCC(C)CC2)n1N	Beta cell apopt 115.2
CCCNC(=O)C(Cc1ccccc1F)NC(=O)c1ccccn1 (stereo not given)	none
Cc1ccc(NS(=O)(=O)c2ccc(NC(=O)CN(c3cc([N+](=O)[O-])ccc3C)S(C)(=O)=O)cc2)c(C)c1	Beta cell apopt 106
CCC(CO)Oc1cc(NCc2ccc(C(F)(F)F)cc2)c2ncn(C(C)C)c2c1 (stereo not given)	none
COc1ccccc1-c1cn[nH]c1-c1ccc(O)cc1O	none
Cc1ccccc1NC(=O)NC1(C(=O)N2CCN(C)CC2)CCCCC1	none
O=C(COc1ccc(F)cc1)N(Cc1ccc(Cl)cc1)C1CCS(=O)(=O)C1 (stereo not given)	none
Cc1cc(C)n2nc(SCc3nnc(SCc4ccccc4C)s3)nc2n1	Beta cell apopt 103
COc1ccc(NC(=O)C2CCCN(S(C)(=O)=O)C2)cc1Cl (stereo not given)	none
Cn1nc(C(C)(C)C)cc1C(=O)NCc1ccc2c(c1)OCO2	Beta cell apopt 117
COCCCn1c(=O)c2sccc2n(Cc2cc(C(=O)OC)ccc2OC)c1=O	none
O=C(N/N=C/c1cc([N+](=O)[O-])ccc1O)c1c[nH]c2ccccc12	Beta cell apopt 78.1
CC[C@@]1(C(=O)OC)N[C@H](CN(C)S(=O)(=O)c2ccccc2)[C@@H]2C(=O)N(Cc3ccccc3)C(=O)[C@@H]21	none
Cc1nc2ccccc2cc1OCc1ccc(Cl)cc1	Beta cell apopt 109.1 (no result: Bfl-1 A1 inh)
COc1ccc(NC(=O)CSc2nc3ccccc3c(=O)[nH]2)cc1S(N)(=O)=O	none
C[C@H](NC(=O)c1ccccc1)C(=O)Nc1nc(-c2ccccn2)cs1	none

Screens deposited in PubChem BioAssay by several laboratories.
